# Shown are actives, neighbours in structure and some others; about 3.3% of the full set was active somewhere.
# Rpn11 block: inhibitors of human proteasome Rpn11; inhibition, % at 20 µM; human 26S proteasome, Ub4-pepOG fluorescence polarization; 20S core pre-blocked with epoxomicin; AID 588493; O00487; actives 0.59% (n = 360,000);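 active = inhibition at 20 µM, scaled to each plate's controls, above about 33%, limit read from the data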
# HNF4A DNA FP: change in binding of human HNF4 alpha to DNA. P41235. HNF4a-FITC DNA binding, fluorescence polarization, 1 h. activity change, % at 10 µM. actives 0.3% (n = 360,000); in the data active = activity change above about 30%, passing the limit was not always enough
# Fh CTSL1 inh: counter-screen for PFM18AAP inhibitors: inhibitors of F. hepatica cathepsin L1; actives 0.49% (n = 300,000); recombinant F. hepatica cathepsin L1, Z-Leu-Arg-MCA fluorescence; inhibition, % at 5.96 µM;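 active = inhibition above the mean of all tested compounds plus 3 SD, set per screening campaign, cut at about 17% in these data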;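 note: 0% = plate median of test compound wells and 100% = 1 µM Z-Phe-Ala-diazomethylketone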
# NRP1-CendR mod: modulators of CendR peptide binding to human neuropilin-1; O14786; FAM-RPARPAR peptide binding to NRP-1, fluorescence polarization; inhibition, % at 25 µM; actives 0.85% (n = 360,000);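 active = inhibition or corrected inhibition above about 18%, plus a signal ratio from 0.5 to 1.5, limit read from the data, passing the limit was not always enough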
# TPT1 inhibitor: blocks Candida albicans tRNA 2'-phosphotransferase; recombinant caTPT1, FP RNA substrate dephosphorylation; actives 0.81% (n = 300,000); inhibition, % at 5 µM;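 active = inhibition above the mean of all tested compounds plus 3 SD, set per screening campaign, cut at about 24% in these data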;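 note: plate controls were DMSO alone for no effect and ferristatin control at 100 nM for full effect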
# PHOSPHO1 inh: blocks human PHOSPHO1 phosphatase activity; inhibition, % at 13.3 µM; actives 1.1% (n = 290,000); recombinant PHOSPHO1, absorbance phosphatase assay; in the data active = inhibition above about 60%
# Target sequence (Q8TCT1 whole entry, looked up): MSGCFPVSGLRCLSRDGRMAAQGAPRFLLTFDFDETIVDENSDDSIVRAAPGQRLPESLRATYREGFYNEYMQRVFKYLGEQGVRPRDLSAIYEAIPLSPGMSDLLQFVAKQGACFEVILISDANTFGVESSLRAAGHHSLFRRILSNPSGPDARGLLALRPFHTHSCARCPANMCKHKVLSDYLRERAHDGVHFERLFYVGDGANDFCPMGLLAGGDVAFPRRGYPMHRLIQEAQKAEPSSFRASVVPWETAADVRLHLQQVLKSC
# * hit, by the source's call; . = no result given.
SMILES,Rpn11 block,HNF4A DNA FP,Fh CTSL1 inh,NRP1-CendR mod,TPT1 inhibitor,PHOSPHO1 inh
CN(Cc1cccc(-n2cccn2)c1)C(=O)CCc1nnc(C2CCCCC2)o1,-5.6,-0.9,1.2,-11.3,-1.6,-8.7
O=C(NCc1ccccn1)c1ccc(NS(=O)(=O)c2ccccc2)cc1,-3.1,-0.4,-2.4,22.1*,3.0,52.7
Cc1cccc(-n2c(SCC(=O)N3CC(=O)Nc4ccccc43)nc3ccccc3c2=O)c1C,15.1,2.5,-0.5,-4.3,0.0,2.1
N#Cc1nc(COc2ccc(Cl)cc2)oc1N1CCCCCC1,-1.0,-0.5,59.6*,3.2,-1.3,-1.2
CCCNS(=O)(=O)c1ccc(OCC(=O)N2CCCC2)cc1,-12.1,-2.6,0.0,10.5,-0.7,32.3
COc1ccc(-c2cc(C(=O)N3CC4(C)CC3CC(C)(C)C4)no2)cc1OC (centres undefined),1.4,3.3,17.3*,1.1,2.8,6.2
CCc1ccc(NC(=S)NC2CC3CCC(C2)N3Cc2ccco2)cc1 (centres undefined),1.1,0.1,2.4,-8.0,1.5,18.0
O=C(Nc1cccc2c1CCCC2)c1cc(C2CCCCN2C(=O)CCCc2ccccc2)on1 (centres undefined),-3.0,4.2,.,52.2*,.,.
COc1ccc(S(=O)(=O)n2nc(OC(=O)c3c(-c4ccccc4Cl)noc3C)cc2N)cc1,-13.0,8.8,17.6*,-0.5,-1.6,4.1
COC(=O)COc1ccc2cc(-c3ccc(OC)cc3)c(=O)oc2c1,-0.6,9.2,3.4,20.4*,-3.0,11.9
O=C(NCC(c1cccs1)N1CCOCC1)c1cn(-c2ccccc2)nc1-c1ccccc1 (centres undefined),2.5,2.1,.,-15.5,.,.
CC(C)(C)OC(=O)[C@H](Cc1ccccc1)NC(=O)c1nc[nH]c1C(=O)N1CCN(C(=O)OC(C)(C)C)CC1,-5.6,-2.6,3.0,26.7*,-2.4,-1.7
CCCN(C(=O)CCCSc1nc2ccccc2[nH]1)c1c(N)n(Cc2ccccc2)c(=O)[nH]c1=O,0.4,-1.1,19.0*,-2.1,-2.2,.
COc1ccc(-c2cc(NC=O)c3ncc(-c4ccc(OC)c(OC)c4)n3c2)cc1,35.1,18.0,.,-57.2,.,.
O=C(Nc1ccc(S(=O)(=O)NCC2CCCO2)cc1)c1ccc(Cl)cc1[N+](=O)[O-] (centres undefined),-0.1,3.0,0.1,-1.3,-1.0,37.8
CCN(CC)S(=O)(=O)c1cccc(-c2nnc(SCC(=O)NC)n2N)c1,5.2,-1.4,-2.4,10.3,-3.7,31.7
Cc1cc(C(F)(F)F)nn1Cc1n[nH]c(=S)n1-c1ccc(Cl)cc1,2.5,9.3,4.7,0.9,-2.6,102.0*
Cc1c(NC(=O)c2cc(C3CC3)on2)c(=O)n(-c2ccccc2)n1C,5.8,-3.3,42.0*,-9.2,-2.5,-6.6
Fc1cccc(Oc2nc3ccccc3n3cccc23)c1,4.1,-0.9,64.8*,-7.6,0.6,13.9
CCCOC(=O)/C(=C\C=C\c1ccco1)NC(=O)c1ccccc1,23.2,8.4,26.2*,-36.4,16.9,6.5
c1ccc(Cc2nc3ccccc3s2)cc1,-7.0,-1.4,.,16.3,.,.
CCOc1c2ccc(C(=O)NCc3ccc(OC(F)(F)F)cc3)cc2nn1CC,-5.3,-0.5,-0.4,-5.3,-3.9,30.5
Cc1c(Br)c([N+](=O)[O-])nn1CC(=O)NCc1cccs1,-5.7,-0.4,-6.1,25.4*,0.7,-5.2
CSc1ccccc1C(=O)N1CCN(c2cccc(Cl)c2)CC1,-1.7,-1.2,-8.2,45.1*,-6.0,43.7
CCOC(=O)C1CCN(CCCSc2ccc(C)cc2)CC1,2.1,0.2,0.1,4.2,0.6,.
Cc1ccc(C2N=C(N)Nc3nc(=O)c4ccccc4n32)cc1 (centres undefined),4.7,0.8,2.5,5.3,1.0,11.7
O=c1c2ccccc2oc2ncccc12,4.2,2.4,1.1,-8.9,-7.0,-29.9
